Several values for one entry are separate records, joined by “and”; a condition that tells them apart may be missing. Equal values may be shown once. Activity calls are given as the source filed them.
What was measured:
[1] = optical density shifts of acrAB sulA E. coli – strain DRC41, OD650, 48 h, E. coli filamentation inducer project, primary screen (AID 1152); conditions: higher = more signal, called active from +8 up or from −8 down;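 note: E. coli MC1000 strain DRC41 lacking acrAB efflux pump and sulA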
[2] = probe aLefty1 binding on compound microarray – biochemical, small-molecule microarray, 635/667 nm fluorescence, primary screen (AID 1153); conditions: higher = more signal;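 note: score merges spot fluorescence with signal-to-noise ratio from the scanned slide images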
[3] = plasmodial surface anion channel blockers, osmotic lysis – cell-based, P. falciparum Indochina, OD700, 1 h, primary screen (AID 1154); conditions: P. falciparum Indochina infected RBC osmotic lysis, higher = more signal, called active from +8 up or from −8 down
[4] = plasmodial surface anion channel blockers, osmotic lysis – cell-based, P. falciparum Indochina, OD700, 2 h, primary screen (AID 1155);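 note: lysis reports solute entry through the parasite surface anion channel PSAC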; conditions: P. falciparum Indochina infected erythrocytes, higher = more signal, called active from +8 up or from −8 down
[5] = changes in parasitized red cell lysis, either direction – P. falciparum Indochina, OD700, 3 h, PSAC antagonist project, primary screen (AID 1156); conditions: P. falciparum-infected erythrocytes, osmotic lysis, higher = more signal, called active from +8 up or from −8 down
[6] = plasmodial surface anion channel blockers, osmotic lysis – cell-based, P. falciparum Indochina, OD700, 18 h, primary screen (AID 1157); conditions: P. falciparum Indochina infected erythrocytes, osmotic lysis OD700, 18 h; higher = more signal, called active from +8 up or from −8 down
[7] = S6 kinase pathway phospho-S6 level changes – cell-based, A549, cytoblot, luminescence, serum-stimulated, primary screen (AID 1158); conditions: 5 h, higher = more signal;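 note: serum-stimulated A549 lung adenocarcinoma cells; signal is phosphorylated S6 detected by cytoblot immunostaining with HRP secondary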
[8] = biological target: NADPH oxidase 2 (Homo sapiens) (UniProt P04839); assay: compounds shifting NOX2 Amplex Red fluorescence – cell-based, HEK293-NOX2, PMA-stimulated, NOX inhibitor project, primary screen (AID 1159); conditions: 45 min, higher = more signal, called active from +8 up or from −8 down; note: test concentration not given here
[9] = biological target: NADPH oxidase 4 (Homo sapiens) (UniProt Q9NPH5); assay: compounds shifting NOX4 Amplex Red fluorescence – cell-based, HEK293-NOX4, tetracycline-induced, NOX inhibitor project, primary screen (AID 1160); conditions: HEK293-NOX4, Amplex Red H2O2 fluorescence, 45 min; higher = more signal, called active from +8 up or from −8 down
[10] = biological target: NADPH oxidase 5 (Homo sapiens) (UniProt Q96PH1); assay: compounds shifting NOX5 Amplex Red fluorescence – cell-based, HEK293-NOX5, NOX inhibitor project, primary screen (AID 1161); conditions: HEK293-NOX5, ionomycin, 45 min, higher = more signal
[11] = compound effects on lung adenocarcinoma cell viability – A549, calcein-AM fluorescence, 48 h, basal, profiling panel (AID 1162); conditions: higher = more signal; note: test concentration not given here
[12] = compound effects on differentiated 3T3-L1 adipocyte viability – cell-based, 3T3-L1 adipocytes, calcein-AM fluorescence, 48 h, basal, profiling panel (AID 1163); conditions: 3T3-L1 adipocytes viability, higher = more signal; note: test concentration not given here
[13] = compound effects on hepatocellular carcinoma cell viability – HepG2, calcein-AM fluorescence, 48 h, basal, profiling panel (AID 1164); conditions: higher = more signal; note: test concentration not given here
[14] = compound effects on multiple myeloma cell viability – MM1S, calcein-AM fluorescence, 48 h, basal, profiling panel (AID 1165); conditions: higher = more signal; note: test concentration not given here
[15] = calcein-AM signal in unstimulated myeloma cells – cell-based, calcein-AM fluorescence, 48 h, PK04 Diversity Set, profiling panel (AID 1166); conditions: RPMI8226 myeloma viability, higher = more signal;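 note: cells grown under basal conditions without added stimulus; test concentration not given here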
[16] = JC-1 mitochondrial signal, unstimulated HepG2 cells – cell-based, JC-1 fluorescence, 24 h, 100 nL compound, profiling panel (AID 1167); conditions: HepG2 mitochondrial potential, higher = more signal; note: test concentration not given here
[17] = JC-1 mitochondrial signal, unstimulated adipocytes – cell-based, JC-1 fluorescence, 3T3-L1 adipocytes, 24 h, 100 nL compound, profiling panel (AID 1168); conditions: JC-1 mitochondrial fluorescence, higher = more signal, called active from +8 up or from −8 down; note: test concentration not given here
[18] = JC-1 mitochondrial signal, unstimulated myeloma cells – cell-based, JC-1 fluorescence, RPMI8226, 24 h, 100 nL compound, profiling panel (AID 1169); conditions: JC-1 mitochondrial potential fluorescence, higher = more signal; note: test concentration not given here
[19] = JC-1 mitochondrial signal, unstimulated MM1S myeloma – cell-based, JC-1 fluorescence, 24 h, 100 nL compound, profiling panel (AID 1170); conditions: MM1S mitochondrial potential, higher = more signal; note: test concentration not given here
[20] = resazurin metabolic signal in A549 cells – cell-based, resazurin fluorescence, 24 h, PK04 Diversity Set, profiling panel (AID 1171); conditions: A549 viability, higher = more signal, called active from +8 up or from −8 down; note: test concentration not given here

NADPH oxidase 5 (Homo sapiens), sequence (Q96PH1 whole entry, looked up): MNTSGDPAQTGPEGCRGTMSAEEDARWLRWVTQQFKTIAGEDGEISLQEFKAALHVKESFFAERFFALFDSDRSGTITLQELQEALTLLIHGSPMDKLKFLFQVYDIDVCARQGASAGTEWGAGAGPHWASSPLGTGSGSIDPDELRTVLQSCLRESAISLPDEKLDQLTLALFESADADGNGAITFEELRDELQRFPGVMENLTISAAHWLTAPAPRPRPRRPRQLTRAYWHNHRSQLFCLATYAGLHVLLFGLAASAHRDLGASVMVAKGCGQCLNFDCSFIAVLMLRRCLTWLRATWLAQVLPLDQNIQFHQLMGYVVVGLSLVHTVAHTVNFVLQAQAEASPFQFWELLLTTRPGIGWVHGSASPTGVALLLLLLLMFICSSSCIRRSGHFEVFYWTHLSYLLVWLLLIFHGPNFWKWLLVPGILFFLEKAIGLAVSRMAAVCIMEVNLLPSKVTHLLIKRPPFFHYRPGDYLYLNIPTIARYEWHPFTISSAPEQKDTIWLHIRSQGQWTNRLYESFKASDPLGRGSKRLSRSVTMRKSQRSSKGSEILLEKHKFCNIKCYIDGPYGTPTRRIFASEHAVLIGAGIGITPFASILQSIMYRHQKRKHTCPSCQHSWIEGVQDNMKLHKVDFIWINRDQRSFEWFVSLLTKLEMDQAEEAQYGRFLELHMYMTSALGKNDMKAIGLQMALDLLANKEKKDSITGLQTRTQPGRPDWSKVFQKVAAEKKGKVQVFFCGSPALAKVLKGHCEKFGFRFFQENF
NADPH oxidase 2 (Homo sapiens), sequence (P04839 whole entry, looked up): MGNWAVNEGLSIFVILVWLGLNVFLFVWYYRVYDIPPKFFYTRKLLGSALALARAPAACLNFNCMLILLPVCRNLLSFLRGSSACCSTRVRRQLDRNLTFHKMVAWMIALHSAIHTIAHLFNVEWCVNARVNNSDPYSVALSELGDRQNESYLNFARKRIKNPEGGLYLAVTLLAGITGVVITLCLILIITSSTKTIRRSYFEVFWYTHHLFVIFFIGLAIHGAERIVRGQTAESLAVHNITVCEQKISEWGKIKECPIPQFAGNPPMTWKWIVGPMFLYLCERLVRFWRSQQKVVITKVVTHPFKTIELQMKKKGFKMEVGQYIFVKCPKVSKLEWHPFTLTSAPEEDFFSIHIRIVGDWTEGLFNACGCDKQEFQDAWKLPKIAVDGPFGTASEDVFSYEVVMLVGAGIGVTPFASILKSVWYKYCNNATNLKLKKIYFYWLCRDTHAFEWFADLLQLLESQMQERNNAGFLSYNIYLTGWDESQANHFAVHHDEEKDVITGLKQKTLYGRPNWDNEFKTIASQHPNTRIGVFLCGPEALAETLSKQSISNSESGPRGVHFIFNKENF
NADPH oxidase 4 (Homo sapiens), sequence (Q9NPH5 whole entry, looked up): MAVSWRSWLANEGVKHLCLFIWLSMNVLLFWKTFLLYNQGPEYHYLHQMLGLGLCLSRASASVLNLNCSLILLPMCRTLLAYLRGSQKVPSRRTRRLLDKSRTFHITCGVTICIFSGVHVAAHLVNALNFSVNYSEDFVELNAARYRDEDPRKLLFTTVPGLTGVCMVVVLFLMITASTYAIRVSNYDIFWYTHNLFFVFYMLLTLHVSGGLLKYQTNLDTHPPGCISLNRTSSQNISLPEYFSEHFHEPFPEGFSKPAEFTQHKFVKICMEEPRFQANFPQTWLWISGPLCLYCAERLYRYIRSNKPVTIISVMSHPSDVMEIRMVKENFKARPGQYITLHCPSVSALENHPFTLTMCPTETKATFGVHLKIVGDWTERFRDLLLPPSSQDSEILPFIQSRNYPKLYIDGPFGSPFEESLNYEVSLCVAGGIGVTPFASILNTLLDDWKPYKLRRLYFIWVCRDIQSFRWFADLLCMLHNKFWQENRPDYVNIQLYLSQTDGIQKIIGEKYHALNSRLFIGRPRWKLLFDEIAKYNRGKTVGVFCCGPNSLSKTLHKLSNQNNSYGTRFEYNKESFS

C[N+](C)(C)CCCCCCNC(=O)[C@@H]1C[C@@H]2C(=O)N[C@@H](CCCC[N+](C)(C)C)C(=O)N2[C@@H]1c1ccc(O)cc1
z-score [1]: 0.877 (inactive) and 0.123 (inactive) | composite z-score [2]: -0.0011 and -0.149 | z-score [3]: 0.973 (inactive) and 1.9 (inactive) | z-score [4]: 0.106 (inactive) and 0.554 (inactive) | z-score [5]: -0.0454 (inactive) and 0.0605 (inactive) | z-score [6]: -0.115 (inactive) and 0.375 (inactive) | z-score [7]: -0.336 and -0.254 | z-score [8]: -0.441 (inactive) and -0.988 (inactive) | z-score [9]: 0.105 (inactive) and -0.431 (inactive) | z-score [10]: 0.58 and -0.839 | z-score [11]: 0.602 and 0.107 | z-score [12]: -0.266 and -0.25 | z-score [13]: 0.284 and -0.812 | z-score [14]: 0.814 and -0.514 | z-score [15]: -0.587 and 0.392 | z-score [16]: -0.367 and -1.19 | z-score [17]: 0.608 (inactive) and 0.109 (inactive) | z-score [18]: -0.7 and 0.534 | z-score [19]: -0.778 and -0.749 | z-score [20]: 0.527 (inactive) and 0.818 (inactive)

CO[C@@H]1COC(=O)CC=C[C@H](C)[C@@H](NS(=O)(=O)c2ccc(C)cc2)COC(=O)CC=C[C@@H]1C
z-score [1]: 0.578 (inactive) and 0.567 (inactive) | composite z-score [2]: -0.186 and 0.0492 | z-score [3]: 0.614 (inactive) and 0.595 (inactive) | z-score [4]: 0.281 (inactive) and -0.12 (inactive) | z-score [5]: -0.153 (inactive) and 0.571 (inactive) | z-score [6]: 0.401 (inactive) and 0.367 (inactive) | z-score [7]: -0.3 and -0.484 | z-score [8]: 0.0381 (inactive) and 0.541 (inactive) | z-score [9]: 0.724 (inactive) and 0.493 (inactive) | z-score [10]: 0.423 and 0.277 | z-score [11]: 0.725 and -1.15 | z-score [12]: -0.779 and -0.0305 | z-score [13]: 0.515 and -1.42 | z-score [14]: 0.317 and 0.286 | z-score [15]: -0.0273 and 0.0878 | z-score [16]: 0.651 and -0.353 | z-score [17]: -0.162 (inactive) and -1.02 (inactive) | z-score [18]: -0.235 and 0.237 | z-score [19]: 0.654 and -0.385 | z-score [20]: -0.512 (inactive) and 1.4 (inactive)

COC(=O)c1c2oc(c1C(=O)OC)C(=O)N[C@@H](Cc1ccccc1)Cn1cc(nn1)C1(CCCCC1)NC(=O)N[C@H](CO)CC2
z-score [1]: 2.62 (inactive) and 1.74 (inactive) | composite z-score [2]: 0.391 and 0.0455 | z-score [3]: 1.36 (inactive) and 4.41 (inactive) | z-score [4]: 0.431 (inactive) and 1.49 (inactive) | z-score [5]: 0.557 (inactive) and 0.593 (inactive) | z-score [6]: 0.454 (inactive) and 0.801 (inactive) | z-score [7]: 0.427 and 0.173 | z-score [8]: 0.432 (inactive) and 0.428 (inactive) | z-score [9]: 1.67 (inactive) and -1.49 (inactive) | z-score [10]: 0.922 and -2.52 | z-score [11]: 2.13 and 1.06 | z-score [12]: -0.29 and 0.184 | z-score [13]: 0.893 and 0.0236 | z-score [14]: 0.434 and -0.392 | z-score [15]: 1.51 and -1.13 | z-score [16]: 1.09 and 4.63 | z-score [17]: 0.354 (inactive) and -0.852 (inactive) | z-score [18]: -0.0874 and -0.0745 | z-score [19]: 0.559 and -0.594 | z-score [20]: 0.976 (inactive) and 1.37 (inactive)

C=CCN(C(=O)C1N(CCCCCCO)C(=O)C2C(C(=O)O)C3C=CC21O3)C(C)(C)C (stereo not given)
z-score [1]: -0.32 (inactive) and -0.471 (inactive) | composite z-score [2]: -0.0573 and 0.0451 | z-score [3]: 0.203 (inactive) and 0.288 (inactive) | z-score [4]: 0.357 (inactive) and -0.387 (inactive) | z-score [5]: -0.395 (inactive) and -0.274 (inactive) | z-score [6]: -0.28 (inactive) and -0.404 (inactive) | z-score [7]: 0.473 and -0.117 | z-score [8]: 0.93 (inactive) and 0.763 (inactive) | z-score [9]: -0.0347 (inactive) and 0.143 (inactive) | z-score [10]: 0.588 and 1.41 | z-score [11]: 0.698 and -0.443 | z-score [12]: -0.356 and -0.171 | z-score [13]: 0.159 and 0.187 | z-score [14]: 0.576 and 0.13 | z-score [15]: -0.566 and -0.866 | z-score [16]: -0.872 and -0.997 | z-score [17]: -0.373 (inactive) and 0.302 (inactive) | z-score [18]: 0.186 and 0.699 | z-score [19]: 1.29 and 0.193 | z-score [20]: -0.0791 (inactive) and -0.385 (inactive)

C=C[C@@H](C)[C@@H](O)c1ccc(O)c2ccccc12
z-score [1]: -0.433 (inactive) and 0.891 (inactive) | composite z-score [2]: -0.194 and -0.0851 | z-score [3]: 0.837 (inactive) and 2.36 (inactive) | z-score [4]: -0.0805 (inactive) and 0.389 (inactive) | z-score [5]: -0.718 (inactive) and 0.0336 (inactive) | z-score [6]: 0.205 (inactive) and 1.19 (inactive) | z-score [7]: -0.565 and 0.273 | z-score [8]: -5.58 (inactive) and -5.73 (inactive) | z-score [9]: -0.616 (inactive) and -1.33 (inactive) | z-score [10]: 1.95 and 1.31 | z-score [11]: 0.799 and -0.778 | z-score [12]: -0.468 and 0.56 | z-score [13]: -0.165 and -1.36 | z-score [14]: -2.83 and -2.76 | z-score [15]: -1.07 and -1.45 | z-score [16]: -2.11 and -2.44 | z-score [17]: -0.672 (inactive) and -0.253 (inactive) | z-score [18]: -0.994 and -0.39 | z-score [19]: -1.51 and -1.39 | z-score [20]: -0.852 (inactive) and -0.3 (inactive)

C=CCN(CCCC)C(=O)C(c1cccs1)N(C(=O)/C=C\C(=O)O)c1ccc(CCO)cc1 (stereo not given)
z-score [1]: 0.369 (inactive) and 0.133 (inactive) | composite z-score [2]: -0.279 and -0.147 | z-score [3]: 0.855 (inactive) and 1.03 (inactive) | z-score [4]: -0.14 (inactive) and -0.182 (inactive) | z-score [5]: 0.517 (inactive) and 0.0377 (inactive) | z-score [6]: 0.0866 (inactive) and 0.233 (inactive) | z-score [7]: 0.0768 and 0.0738 | z-score [8]: 0.377 (inactive) and 0.12 (inactive) | z-score [9]: -0.432 (inactive) and -0.518 (inactive) | z-score [10]: 1.18 and -0.0206 | z-score [11]: -0.178 and 0.505 | z-score [12]: -0.0575 and -0.458 | z-score [13]: 0.267 and 1.02 | z-score [14]: 1.72 and 1.52 | z-score [15]: 0.657 and -0.192 | z-score [16]: 0.484 and -0.279 | z-score [17]: -0.527 (inactive) and 0.0402 (inactive) | z-score [18]: -0.996 and 0.19 | z-score [19]: -0.874 and -0.407 | z-score [20]: 0.0696 (inactive) and -0.0804 (inactive)

From PubChem BioAssay
